Test results published in PubChem BioAssay (NCI).
This is part of a sample that, as a whole, favours compounds with a hit. Of some 83,000 tested, about 20% had one in any assay.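 Single-dose data. Exposure time 48 hours. Values below 10 considered active.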 The source made the active and inactive calls.

test system: HL-60(TB) leukemia; test: NCI-60 one-dose screen, 48 h (100 = growth as untreated, 0 = no growth, -100 = all killed); details: 10 µM unless noted

| SMILES | growth |
| --- | --- |
| Cc1scc2c1N(C(=O)CN1CCN(C)CC1)c1ccccc1NC2=O | 121% (inactive) |
| Cc1cc(Cl)nc(NCc2cc(Nc3ccnc4cc(Cl)ccc34)ccc2F)n1 | 42.4% (inactive) |
| COc1ccc2c(c1)[nH]c1c(/C=C/c3ccccc3)nccc12 | 61.1% (inactive) |
| O=c1[nH]c(-c2cccc(F)c2)cc2cc(F)ccc12 | -24.6% (active) |
| CCOC(=O)C1=C(N)Oc2c(sc3c(C)cccc23)C1c1ccc(F)cc1 (configuration not stated) | -39.3% (active) |
| CCCCCCCCCCCC[n+]1ccc(CCCCCCCCC)cc1 | -53.3% (active) |
| Cc1csc(C#Cc2cncc(O)c2)n1 | 110% (inactive) |
| O=C(Nc1ccc2c(O)cc(S(=O)(=O)O)cc2c1)c1ccc([N+](=O)[O-])cc1 | 75.3% (inactive) |
| NS(=O)(=O)c1ccc(CCn2c(SCC(=O)c3ccc(Cl)cc3)nc3ccccc3c2=O)cc1 | 95.5% (inactive) |
| O=C(/C=C/c1ccc(F)cc1)c1ccc(NC(=O)N2CCN(c3cc4c(cc3F)c(=O)c(C(=O)O)cn4C3CC3)CC2)cc1 | 98.1% (inactive) |
| CC(C)(C)c1cc(C(=O)N2CCC(C(=O)NCCN)CC2)cc(C(C)(C)C)c1 | 90.5% (inactive) |
| O=C(Oc1ccc(CCl)cc1)c1ccccc1 | -44.6% (active) |
| O=C(Nc1ccc(I)cc1F)c1cc(I)ccc1O | -25.2% (active) |
| COc1ccc2c(c1)C(c1c[nH]c3ccccc13)(c1c[nH]c3ccccc13)CCO2 | 41.2% (inactive) |
| Cc1cc2c(c(C)n1)CN(C(=O)Nc1nc(-c3cncs3)ccc1N)C2 | 139% (inactive) |
| Cc1nn(-c2ccccc2)c2nc3nc4c(c(N)c3c(-c3ccc(Cl)cc3)c12)CCC4 | 102% (inactive) |
| Cc1c(O)cc(-c2cnc(Nc3ccccc3)s2)c(O)c1C | 101% (inactive) |
| Cc1cc(=O)n(-c2ccc(F)cc2)[nH]1 | 101% (inactive) |
| C[C@@H](C[C@H](CCO)c1ccccc1)c1ccc2ccccc2c1 | -38.5% (active) |
| CCC1(C2CCCC2)NC(=O)NC1=O (configuration not stated) | 90.9% (inactive) |
| C=C[C@@H]1C[C@@H]2Cc3ccccc3N1O2 | -12.8% (active) |
| C=C1C[C@@]2(C)C(CC[C@]3(C)C2CC=C2C4CC(C)(C)C[C@@H](OC(=O)/C(C)=C\C)[C@]4(C(=O)O)CC[C@]23C)C(C)(C)C1=O (some centres not stated) | -32.4% (active) |
| O=C1OCC2=C1C(c1ccccc1)c1cc3c(cc1N2CCO)OCCO3 (configuration not stated) | -14.1% (active) |
| CC[C@H](C)[C@H]1NC(=O)[C@@H](N[C@](C)(O)[C@@H](N)CC(C)C)[C@@H](C)OC(=O)[C@H](Cc2ccc(OC)cc2)N(C)C(=O)[C@@H]2CCCN2C(=O)[C@H](CC(C)C)NC(=O)[C@@H](C)C(=O)[C@H](C(C)C)OC(=O)C[C@@H]1O | -27.7% (active) |
| CCN(CC)CCC(=O)c1ccc(OC)c2ccccc12 | 44.2% (inactive) |
| COc1cc(OC)c(/C=C/C(=O)c2ccc(Nc3ncnc4ccccc34)cc2)c(OC)c1 | 2.85% (active) |
| CCCNC(=O)c1ccc(S(N)(=O)=O)cc1 | 133% (inactive) |
